Assay [1] has as its system Plasmodium falciparum Sir2 (PF13_0152, Sir2A). Description: Plasmodium falciparum Sir2A binding compounds – biochemical, small-molecule microarray, 635 nm fluorescence, primary screen (AID 1098).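 Also: score merges spot fluorescence intensity with its signal-to-noise ratio.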 To be noted: fluorescence 635 nm, higher = more signal.
Assay [2] is described as follows: probe aDKK1 binding to arrayed compounds – biochemical, biotinylated probe, 635/667 nm fluorescence, primary screen (AID 1099).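 Also: score merges 667nm spot fluorescence with signal to noise across triplicate slides.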 The following applies: small-molecule microarray, higher = more signal.
Assay [3] is described as follows: probe aCHRDL2 binding to arrayed compounds – biochemical, biotinylated probe, 635/667 nm fluorescence, primary screen (AID 1100). The following applies: small-molecule microarray, higher = more signal.
Assay [4] can be described thus: change in splice reporter luminescence, either direction, cell-based, HEK293, spliceosome inhibition project, primary screen (AID 1101).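 Also: HEK293 cells carrying a splicing-competent luciferase reporter gene; test concentration not given here.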 To be noted: HEK293 splicing luciferase reporter, 24 h, higher = more signal, called active from +8 up or from −8 down.
For assay [5], the target named is Fibroblast growth factor 10 (Homo sapiens) (UniProt O15520). In words: compounds binding fibroblast growth factor 10 – biochemical, small-molecule microarray, 635 nm fluorescence, primary screen (AID 1102). The following applies: FGF10 binding, fluorescence 635 nm, higher = more signal.
The test system of assay [6] is glycogen synthase kinase-3 (GSK3A per assay name; protocol says GSK3B). In words: compounds binding glycogen synthase kinase-3 – biochemical, small-molecule microarray, 635 nm fluorescence, GSK3A, primary screen (AID 1103). Also: the record names both GSK3A and GSK3B. The following applies: fluorescence 635 nm, higher = more signal.
Assay [7] concerns the target Epidermal growth factor receptor (Homo sapiens) (UniProt P00533). In words: compounds binding epidermal growth factor receptor – biochemical, small-molecule microarray, 635 nm fluorescence, primary screen (AID 1104).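 Also: score merges 667 nm emission intensity with spot signal to noise over triplicate slides.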 The following applies: EGFR binding, higher = more signal.
Assay [8] has as its target Follistatin-related protein 3 (Homo sapiens) (UniProt O95633). In words: compounds binding follistatin-related protein 3 – biochemical, small-molecule microarray, 635 nm fluorescence, primary screen (AID 1105).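 Also: score merges emission near 667 nm and signal to noise per printed spot across three slides.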 The following applies: FSTL3 binding, higher = more signal.
In assay [9] the target is Dickkopf-related protein 1 (Homo sapiens) (UniProt O94907). In words: small molecules binding DKK1 protein – biochemical, small-molecule microarray, 635 nm fluorescence scan, primary screen (AID 1106).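 Also: score merges emission near 667 nm with signal to noise over three replicate slides.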 To be noted: higher = more signal.
The test system of assay [10] is Inhibin beta A chain (activin A). In words: small molecules binding activin A – biochemical, small-molecule microarray, 635 nm fluorescence scan, primary screen (AID 1107).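 Also: mouse activin A protein probed at 4.33 µg/mL on printed slides; score merges bound-protein fluorescence near 667 nm with spot signal-to-noise.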 The following applies: INHBA, higher = more signal.
In assay [11] the test system is Human papillomavirus type 1a protein E7 (residues 44-93). Description: small molecules binding HPV E7 44-93 – biochemical, small-molecule microarray, residues 44-93, 635 nm fluorescence, primary screen (AID 1108).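 Also: E7 fragment applied at 1 µg/mL in TBST for 1 h at 4 C; score combines spot fluorescence with its signal to noise ratio.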 To be noted: fluorescence 635 nm, higher = more signal.
The nature of assay [12]: hepatitis C replication reporter changes, two-sided – Huh7 cells, luciferase reporter, HCV replication inhibitor project, primary screen (AID 1109).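 Also: huh7 hepatoma cells harbouring a luciferase neomycin HCV replicon reporter; luciferase luminescence as measure of HCV replicon replication; test concentration not given here.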 The following applies: Huh7 HCV replicon luciferase reporter, 48 h; higher = more signal.
For assay [13], the target named is Left-right determination factor 2 (Homo sapiens) (UniProt O00292). Description: small molecules binding LEFTY2 protein – biochemical, small-molecule microarray, 635 nm fluorescence scan, primary screen (AID 1110). The following applies: higher = more signal.
For assay [14], the target named is Calmodulin-1 (Homo sapiens) (UniProt P0DP23). Description: small molecules binding calmodulin-1 with EGTA – biochemical, small-molecule microarray, Cy5-labelled CALM1, profiling panel (AID 1111).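 Also: labelled calmodulin applied in Tris saline Tween buffer holding calcium plus EGTA and DTT.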 To be noted: Cy5-CALM1 binding fluorescence, higher = more signal.
Assay [15] has the same target. Description: small molecules binding Ca-loaded calmodulin-1 – biochemical, small-molecule microarray, Cy5-labelled CALM1, plus calcium, artefact control for SMM control-protein annotation, profiling panel (AID 1112).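 Also: score merges spot fluorescence with signal to noise from triplicate slides.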 The following applies: Cy5-CALM1 binding fluorescence, higher = more signal.
The nature of assay [16]: probe aWnt5a binding to arrayed compounds – biochemical, biotinylated probe, 635/667 nm fluorescence, primary screen (AID 1113).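 Also: score merges 667 nm fluorescence intensity with signal-to-noise per printed feature.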 The following applies: small-molecule microarray, higher = more signal.
A short description of assay [17]: probe aShh binding to arrayed compounds – biochemical, biotinylated probe, 635/667 nm fluorescence, primary screen (AID 1114).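 Also: probe is biotin-labelled aShh protein from a stem cell growth factor screen; measures binding of labelled protein to compounds printed on the slide; score merges feature fluorescence at 667 nm with signal-to-noise.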 To be noted: small-molecule microarray, higher = more signal.
Assay [18] is described as follows: probe aNog binding to arrayed compounds – biochemical, biotinylated probe, 635/667 nm fluorescence, primary screen (AID 1115).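 Also: probe is biotinylated aNog protein used at 0.15 µg/mL for 1 h at 4 C; z-score combines 667 nm fluorescence of each spot with its signal to noise.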 The following applies: small-molecule microarray, higher = more signal.
For assay [19], the target named is Torsin-1A-interacting protein 1 (Homo sapiens) (UniProt Q5JTV8). In words: compound microarray binding of lysate hLAP1 – cell lysate, small-molecule microarray, COS7 lysate, 635/667 nm fluorescence, primary screen (AID 1116). To be noted: 635 nm fluorescence, higher = more signal.
The target of assay [20] is Alpha-bungarotoxin (Bungarus multicinctus) (UniProt P60615). Description: compounds binding labelled alpha-BTX control protein – biochemical, small-molecule microarray, Alexa647 label, 635/667 nm fluorescence, artefact control for SMM control protein annotation, profiling panel (AID 1117). To be noted: alpha-BTX-A647 binding fluorescence, higher = more signal.

Molecules are shown by their SMILES. Activity calls are given as the source filed them.

Chain of Epidermal growth factor receptor (Homo sapiens) (P00533 whole entry, looked up): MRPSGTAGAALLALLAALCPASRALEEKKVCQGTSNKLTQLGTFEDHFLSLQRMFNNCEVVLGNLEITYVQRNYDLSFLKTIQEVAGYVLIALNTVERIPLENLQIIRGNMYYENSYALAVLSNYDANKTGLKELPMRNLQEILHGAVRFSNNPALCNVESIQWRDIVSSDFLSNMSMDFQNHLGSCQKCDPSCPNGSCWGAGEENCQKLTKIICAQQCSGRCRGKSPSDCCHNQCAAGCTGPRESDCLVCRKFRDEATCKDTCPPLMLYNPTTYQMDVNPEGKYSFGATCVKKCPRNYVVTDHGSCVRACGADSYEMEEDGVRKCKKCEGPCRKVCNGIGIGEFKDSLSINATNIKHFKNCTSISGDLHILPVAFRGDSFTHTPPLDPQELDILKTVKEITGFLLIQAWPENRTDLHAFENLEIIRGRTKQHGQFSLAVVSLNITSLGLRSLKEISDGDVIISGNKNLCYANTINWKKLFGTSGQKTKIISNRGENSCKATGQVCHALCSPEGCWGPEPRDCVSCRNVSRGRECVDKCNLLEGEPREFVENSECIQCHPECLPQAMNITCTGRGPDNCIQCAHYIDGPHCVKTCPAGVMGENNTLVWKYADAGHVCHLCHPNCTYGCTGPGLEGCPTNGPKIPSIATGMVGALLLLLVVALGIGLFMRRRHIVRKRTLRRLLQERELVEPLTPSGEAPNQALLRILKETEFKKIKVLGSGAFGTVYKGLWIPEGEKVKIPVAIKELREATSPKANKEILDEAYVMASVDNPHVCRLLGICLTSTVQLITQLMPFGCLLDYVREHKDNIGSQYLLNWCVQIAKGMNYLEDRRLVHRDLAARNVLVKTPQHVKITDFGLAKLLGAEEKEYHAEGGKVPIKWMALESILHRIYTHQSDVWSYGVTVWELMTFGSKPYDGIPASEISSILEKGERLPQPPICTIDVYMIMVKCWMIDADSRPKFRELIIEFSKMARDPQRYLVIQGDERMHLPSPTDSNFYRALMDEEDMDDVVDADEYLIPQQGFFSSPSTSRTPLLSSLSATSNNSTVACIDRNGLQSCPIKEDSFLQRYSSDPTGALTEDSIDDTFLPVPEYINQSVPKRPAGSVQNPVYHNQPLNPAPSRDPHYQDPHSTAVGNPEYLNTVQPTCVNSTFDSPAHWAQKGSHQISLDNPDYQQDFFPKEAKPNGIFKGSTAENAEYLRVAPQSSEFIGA
Chain of Alpha-bungarotoxin (Bungarus multicinctus) (P60615 whole entry, looked up): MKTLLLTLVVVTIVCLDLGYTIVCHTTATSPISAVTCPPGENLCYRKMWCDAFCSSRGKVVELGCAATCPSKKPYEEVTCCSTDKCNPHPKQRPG
Chain of Dickkopf-related protein 1 (Homo sapiens) (O94907 whole entry, looked up): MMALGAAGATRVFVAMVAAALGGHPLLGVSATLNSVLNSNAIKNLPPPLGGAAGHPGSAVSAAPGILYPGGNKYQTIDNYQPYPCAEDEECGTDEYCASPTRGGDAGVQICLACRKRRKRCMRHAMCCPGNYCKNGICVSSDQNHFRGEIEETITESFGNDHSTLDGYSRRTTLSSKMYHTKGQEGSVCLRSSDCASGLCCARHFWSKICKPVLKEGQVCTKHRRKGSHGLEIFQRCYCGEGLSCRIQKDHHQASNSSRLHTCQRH
Chain of Follistatin-related protein 3 (Homo sapiens) (O95633 whole entry, looked up): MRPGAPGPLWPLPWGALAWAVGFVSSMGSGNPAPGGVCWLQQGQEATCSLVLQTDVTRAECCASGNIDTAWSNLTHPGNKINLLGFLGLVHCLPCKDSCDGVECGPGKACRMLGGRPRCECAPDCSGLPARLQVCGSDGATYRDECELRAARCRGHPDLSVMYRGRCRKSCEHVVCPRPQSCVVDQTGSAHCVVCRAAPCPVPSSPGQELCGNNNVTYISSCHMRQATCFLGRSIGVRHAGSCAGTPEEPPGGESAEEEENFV
Chain of Fibroblast growth factor 10 (Homo sapiens) (O15520 whole entry, looked up): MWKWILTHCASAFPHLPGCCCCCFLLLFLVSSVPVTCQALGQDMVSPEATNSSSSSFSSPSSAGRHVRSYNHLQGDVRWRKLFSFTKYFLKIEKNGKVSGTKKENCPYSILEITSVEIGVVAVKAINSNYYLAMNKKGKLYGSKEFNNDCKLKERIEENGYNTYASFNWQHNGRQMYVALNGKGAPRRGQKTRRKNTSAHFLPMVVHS
Chain of Left-right determination factor 2 (Homo sapiens) (O00292 whole entry, looked up): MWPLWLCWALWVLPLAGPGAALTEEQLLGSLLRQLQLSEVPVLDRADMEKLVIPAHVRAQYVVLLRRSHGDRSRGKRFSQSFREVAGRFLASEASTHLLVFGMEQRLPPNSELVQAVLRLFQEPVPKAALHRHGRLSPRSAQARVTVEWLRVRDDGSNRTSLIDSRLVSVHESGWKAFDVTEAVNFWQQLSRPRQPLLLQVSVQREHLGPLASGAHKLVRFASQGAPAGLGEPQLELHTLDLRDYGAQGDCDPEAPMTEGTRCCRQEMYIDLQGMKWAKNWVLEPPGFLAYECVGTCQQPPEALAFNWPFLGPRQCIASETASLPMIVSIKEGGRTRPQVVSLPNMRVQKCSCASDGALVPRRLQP
Chain of Torsin-1A-interacting protein 1 (Homo sapiens) (Q5JTV8 whole entry, looked up): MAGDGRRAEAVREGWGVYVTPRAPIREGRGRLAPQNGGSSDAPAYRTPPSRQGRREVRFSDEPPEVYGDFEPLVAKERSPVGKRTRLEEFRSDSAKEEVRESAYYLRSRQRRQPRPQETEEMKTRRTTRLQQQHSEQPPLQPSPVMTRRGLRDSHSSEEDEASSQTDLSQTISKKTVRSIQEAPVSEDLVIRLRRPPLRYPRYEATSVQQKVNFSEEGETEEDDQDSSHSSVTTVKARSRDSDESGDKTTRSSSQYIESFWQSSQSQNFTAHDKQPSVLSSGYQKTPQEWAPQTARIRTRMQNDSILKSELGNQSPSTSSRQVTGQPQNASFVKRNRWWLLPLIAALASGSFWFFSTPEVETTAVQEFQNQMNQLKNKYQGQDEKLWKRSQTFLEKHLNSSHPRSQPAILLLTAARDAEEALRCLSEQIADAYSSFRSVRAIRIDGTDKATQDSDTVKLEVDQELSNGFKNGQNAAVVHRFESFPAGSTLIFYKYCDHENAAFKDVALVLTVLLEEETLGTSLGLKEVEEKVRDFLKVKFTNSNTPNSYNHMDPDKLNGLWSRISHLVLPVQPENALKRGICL

As to `CC(C)NC(=O)[C@@]1(c2ccc([N+](=O)[O-])cc2)CC(=O)N(C(C)C)[C@@H]1c1ccc(CO)cc1`, the composite z-score in assay [1] was -0.277; in [2], -0.247; in [3] it was 1.07; in assay [5], -0.907; in assay [6], -0.153; in assay [7], -0.761. Besides, the composite z-score was -0.867 in assay [8]; -1.56 in assay [9]; -1.45 in assay [10]; 0.559 in [11]; -1.86 in assay [13]; -0.678 in assay [14]. Besides, the composite z-score was -0.56 in [15]; -0.197 in assay [16]; 0.0899 in assay [17]; -0.311 in assay [18]; -0.534 in [19]; -0.125 in assay [20]. For the same compound, the z-score in assay [4] was -0.64 (inactive); in assay [12], -0.176.

Consider `CCCNC(=O)[C@@]1(c2ccc([N+](=O)[O-])cc2)CC(=O)N(CC23CC4CC(CC(C4)C2)C3)[C@@H]1c1ccc(CO)cc1I`, for which the composite z-score was found to be 0.441 in assay [1]; 0.563 in [2]; 0.195 in assay [3]; 0.193 in assay [5]; 0.588 in assay [6]; 0.27 in [7]. The composite z-score in assay [8] came to 0.236; in [9], 0.0305; in assay [10], 0.655; in assay [11], 0.0836; in [13], 0.152; in [14] it was 0.838. Moreover, the composite z-score is 0.94 in [15]; -0.0303 in [16]; 0.166 in assay [17]; 0.431 in assay [18]; -0.421 in assay [19]; 0.695 in [20]. In addition, the results for the z-score in assay [4] and in [12] were 1.58 (inactive) and -3.32, respectively.

Consider `C#C[C@H]1Oc2ccccc2S(=O)(=O)N2CCC[C@@H]12`, for which the composite z-score was 0.578 in [1]; -0.215 in assay [2]; -0.0688 in assay [3]; -0.0502 in assay [5]; 0.0695 in assay [6]; 0.354 in assay [7]. Further, the composite z-score in [8] is 0.712; in [9], 1.29; in assay [10], 1.74; in [11], -0.137; in assay [13], 0.533; in assay [14], -0.982. Also, the composite z-score in assay [15] was -0.495; in assay [16] it was -0.169; in assay [17], 0.0815; in [18], -0.1; in [19], 0.0849; in assay [20] it was -0.288. Also, the z-score was 0.724 (inactive) in [4] and -0.871 in assay [12].

`COC(=O)[C@@]1(Cc2ccc(OC)cc2)[C@H]2c3cc(C(=O)N4CCCC4)n(CCN4CCOCC4)c3C[C@H]2CN1C(=O)c1ccccc1`: the composite z-score in [1] worked out at 1.25; in assay [2], 2.6; in assay [3], 1.52; in assay [5], 1.35; in assay [6] it was 0.325; in [7], 0.947. For the same compound, the composite z-score in [8] was 0.629; in assay [9], -0.138; in assay [10], 0.492; in assay [11], 1.04; in assay [13], 0.285; in [14], 1.55. The composite z-score stood at 1.21 in assay [15]; 1.19 in assay [16]; 2.65 in assay [17]; 2.75 in assay [18]; 0.934 in assay [19]; 0.609 in [20]. Besides, the z-score was 0.0643 (inactive) in assay [4] and -0.882 in assay [12].

For `C=CCN1C(=O)[C@@]2(O[C@@H](CCO)[C@H]([Si](C)(C)c3ccc(OC)cc3)[C@H]2C)c2cc(N3C(=O)COc4ccccc43)ccc21`, the composite z-score in assay [1] was 1.16; in [2], -0.447; in [3], -0.0458; in assay [5], 0.993; in assay [6], 0.324; in assay [7] it was -0.289. For the same compound, the composite z-score in assay [8] is 0.193; in assay [9] it was -0.609; in [10], -0.145; in assay [11], 1.33; in assay [13], 0.345; in [14], 0.695. For the same compound, the composite z-score was -0.334 in [15]; 0.149 in [16]; -0.0626 in assay [17]; -0.292 in [18]; 1.16 in [19]; 0.445 in [20]. Also, the results for the z-score in [4] and in assay [12] were -3.26 (inactive) and -5.18, respectively.

Take `COc1ccc([Si](C)(C)[C@H]2[C@H](CC(=O)N3CCC[C@H]3CO)O[C@@]3(C(=O)N(c4ccccc4)c4ccccc43)[C@@H]2C)cc1`: the composite z-score in assay [1] was 1.28; in assay [2] it was -0.344; in assay [3], -0.28; in assay [5] it was -0.174; in assay [6], -0.828; in assay [7], 0.138. Moreover, the composite z-score in assay [8] is 0.051; in assay [9] it was 0.487; in [10], 0.581; in assay [11], -0.542; in assay [13] it was 0.301; in [14], -0.363. The composite z-score in assay [15] is -0.366; in [16] it was -0.156; in assay [17], -0.13; in assay [18] it was -0.1; in assay [19], 0.429; in assay [20] it was 0.0488. Besides, the z-score in assay [4] is -1.82 (inactive); in assay [12], -1.12.

Source of the values: PubChem BioAssay.
